Our source for the composite z-score and z-score values is PubChem BioAssay.

Assay [1] can be described thus: small molecules captured by biotinylated probe aFSTL3 – biochemical, small-molecule microarray, fluorescence 635/667, stem cell growth factor project, primary screen (AID 1064).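 Further: measures binding of the biotinylated anti-FSTL3 antibody to printed compounds.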 The conditions noted are these: higher = more signal.
Assay [2] can be described thus: binders from COS7 lysate, DM2A8 probe, primary screen, torsin A project, cell lysate, small-molecule microarray, fluorescence 635/667 (AID 1065). Particulars: higher = more signal, COS7 lysate expressing mutant human TOR1A.
Assay [3] in a line: small molecules captured by biotinylated probe aFGF2 – biochemical, small-molecule microarray, fluorescence 635/667, stem cell growth factor project, primary screen (AID 1067).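 Further: measures binding of biotinylated aFGF2 protein to printed compounds on slides; z-score merges feature fluorescence and signal-to-noise across triplicate slides.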 Particulars: higher = more signal.
Assay [4] in a line: small molecules captured by biotinylated probe aFGF10 – biochemical, small-molecule microarray, fluorescence 635/667, stem cell growth factor project, primary screen (AID 1071).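 Further: score merges 667 nm spot intensity and signal to noise from triplicate slides.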 Particulars: higher = more signal.
For assay [5], the target named is Neurogenic locus notch homolog protein 2 (Homo sapiens) (UniProt Q04721). The experiment in a line: small molecules binding Notch2 protein – biochemical, small-molecule microarray, 635 nm fluorescence, stem cell growth factors, primary screen (AID 1073). The conditions noted are these: higher = more signal.
The target in assay [6] is Pro-neuregulin-1, membrane-bound isoform (Homo sapiens) (UniProt Q02297). As to the kind of experiment: small molecules binding neuregulin-1 protein – biochemical, small-molecule microarray, fluorescence 635/667, psychiatric disease protein project, primary screen (AID 1075).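 Further: score combines 667 nm spot fluorescence with signal to noise.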 The conditions noted are these: NRG1 binding, 635 nm fluorescence, higher = more signal.
The test system of assay [7] is Neuregulin-1 EGF-like domain. As to the kind of experiment: small molecules binding NRG1 EGF domain – biochemical, small-molecule microarray, 635 nm fluorescence, primary screen (AID 1081).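 Further: binding of the protein to compounds printed on small-molecule microarray slides.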 The conditions noted are these: higher = more signal.
Assay [8] in a line: FRG1 expression reporter modulators in myotubes – cell-based, C2C12 myotubes, firefly/Renilla luciferase, luminescence, FRG1 inhibition for FSHD, primary screen (AID 1084). Particulars: FRG1 promoter luciferase, higher = more signal, called active from +8 up or from −8 down.
Assay [9] is described as follows: small molecules captured by biotinylated probe aFST – biochemical, small-molecule microarray, fluorescence 635/667, stem cell growth factor project, primary screen (AID 1086).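 Further: score merges 667 nm fluorescence with signal-to-noise of each printed compound spot.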 Particulars: higher = more signal.
Assay [10] in a line: binders of probe aHhip on microarray, primary screen, stem cell growth factor project, biochemical, small-molecule microarray, fluorescence 635/667 (AID 1087).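 Further: score merges spot fluorescence at 667nm with spot signal to noise ratio.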 The conditions noted are these: higher = more signal.
Assay [11] concerns PRMT1 (protein arginine N-methyltransferase 1). As to the kind of experiment: small molecules binding arginine methyltransferase PRMT1 – biochemical, small-molecule microarray, 635 nm fluorescence, primary screen (AID 1088).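 Further: binding of Prmt1 protein to compounds spotted on small-molecule microarray slides.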 The conditions noted are these: higher = more signal.
A short description of assay [12]: growth effects on S. cerevisiae YJM789 – YJM789 clinical isolate, OD600, 24 h, basal, primary screen (AID 1089).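 Further: growth of clinical yeast isolate S. cerevisiae YJM 789 seeded 1000 cells per well; test concentration not given here.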 Particulars: higher = more signal, called active from +8 up or from −8 down.
Assay [13] can be described thus: S. pombe growth modifiers, basal conditions – strain 972, OD600, 24 h, no modulator, primary screen (AID 1090).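 Further: basal condition with compound alone and no growth modifier present; test concentration not given here.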 Particulars: S. pombe 972 growth, higher = more signal, called active from +8 up or from −8 down.
Assay [14] is described as follows: budding yeast growth modifiers under rapamycin – strain BY4716, OD600, 96 h, primary screen (AID 1091). Further: test concentration not given here. The conditions noted are these: S. cerevisiae BY4716 + rapamycin, higher = more signal, called active from +8 up or from −8 down.
The target in assay [15] is Torsin-1A-interacting protein 2 (Homo sapiens) (UniProt Q8NFQ8). The experiment in a line: small molecules binding lysate-expressed LULL1 – cell lysate, human LULL1 lysate, 635/667 nm fluorescence, primary screen (AID 1092).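 Further: probe is lysate of COS7 cells overexpressing human LULL1; score merges per-feature 667 nm fluorescence with signal-to-noise.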 Particulars: small-molecule microarray, hLULL1 lysate binding, 635 nm fluorescence; higher = more signal.
The nature of assay [16]: optical density change of DRC41 E. coli – strain DRC41, OD650, 24 h, E. coli filamentation project, primary screen (AID 1093).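 Further: MC1000 strain lacking acrAB efflux and sulA so SOS filamentation is blocked; test concentration not given here.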 The conditions noted are these: E. coli DRC41 growth, higher = more signal, called active from +8 up or from −8 down.
The nature of assay [17]: probe aLefty2 binding to arrayed compounds – biochemical, biotinylated probe, 635/667 nm fluorescence, primary screen (AID 1094).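 Further: score merges spot fluorescence near 667 nm with spot signal-to-noise ratio.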 The conditions noted are these: small-molecule microarray, higher = more signal.
Assay [18] has as its system Noggin (protein binding on small-molecule microarray). As to the kind of experiment: small molecules binding Noggin protein – biochemical, 635/667 nm fluorescence, primary screen (AID 1095).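 Further: score merges 667 nm feature fluorescence with signal to noise over triplicate slides.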 Particulars: 635 nm fluorescence, higher = more signal.
The target in assay [19] is Neurogenic locus notch homolog protein 3 (Homo sapiens) (UniProt Q9UM47). As to the kind of experiment: small molecules binding NOTCH3 protein – biochemical, 635/667 nm fluorescence, primary screen (AID 1096). Particulars: small-molecule microarray, 635 nm fluorescence, higher = more signal.
Assay [20] in a line: probe aEGFR binding to arrayed compounds – biochemical, biotinylated probe, 635/667 nm fluorescence, primary screen (AID 1097).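 Further: probe is a biotinylated anti-EGFR antibody binding compounds printed on slides; score combines fluorescence near 667 nm and signal to noise of each spot.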 The conditions noted are these: small-molecule microarray, higher = more signal.

Activity calls are given as the source filed them.

Neurogenic locus notch homolog protein 2 (Homo sapiens), sequence (Q04721 whole entry, looked up, canonical isoform): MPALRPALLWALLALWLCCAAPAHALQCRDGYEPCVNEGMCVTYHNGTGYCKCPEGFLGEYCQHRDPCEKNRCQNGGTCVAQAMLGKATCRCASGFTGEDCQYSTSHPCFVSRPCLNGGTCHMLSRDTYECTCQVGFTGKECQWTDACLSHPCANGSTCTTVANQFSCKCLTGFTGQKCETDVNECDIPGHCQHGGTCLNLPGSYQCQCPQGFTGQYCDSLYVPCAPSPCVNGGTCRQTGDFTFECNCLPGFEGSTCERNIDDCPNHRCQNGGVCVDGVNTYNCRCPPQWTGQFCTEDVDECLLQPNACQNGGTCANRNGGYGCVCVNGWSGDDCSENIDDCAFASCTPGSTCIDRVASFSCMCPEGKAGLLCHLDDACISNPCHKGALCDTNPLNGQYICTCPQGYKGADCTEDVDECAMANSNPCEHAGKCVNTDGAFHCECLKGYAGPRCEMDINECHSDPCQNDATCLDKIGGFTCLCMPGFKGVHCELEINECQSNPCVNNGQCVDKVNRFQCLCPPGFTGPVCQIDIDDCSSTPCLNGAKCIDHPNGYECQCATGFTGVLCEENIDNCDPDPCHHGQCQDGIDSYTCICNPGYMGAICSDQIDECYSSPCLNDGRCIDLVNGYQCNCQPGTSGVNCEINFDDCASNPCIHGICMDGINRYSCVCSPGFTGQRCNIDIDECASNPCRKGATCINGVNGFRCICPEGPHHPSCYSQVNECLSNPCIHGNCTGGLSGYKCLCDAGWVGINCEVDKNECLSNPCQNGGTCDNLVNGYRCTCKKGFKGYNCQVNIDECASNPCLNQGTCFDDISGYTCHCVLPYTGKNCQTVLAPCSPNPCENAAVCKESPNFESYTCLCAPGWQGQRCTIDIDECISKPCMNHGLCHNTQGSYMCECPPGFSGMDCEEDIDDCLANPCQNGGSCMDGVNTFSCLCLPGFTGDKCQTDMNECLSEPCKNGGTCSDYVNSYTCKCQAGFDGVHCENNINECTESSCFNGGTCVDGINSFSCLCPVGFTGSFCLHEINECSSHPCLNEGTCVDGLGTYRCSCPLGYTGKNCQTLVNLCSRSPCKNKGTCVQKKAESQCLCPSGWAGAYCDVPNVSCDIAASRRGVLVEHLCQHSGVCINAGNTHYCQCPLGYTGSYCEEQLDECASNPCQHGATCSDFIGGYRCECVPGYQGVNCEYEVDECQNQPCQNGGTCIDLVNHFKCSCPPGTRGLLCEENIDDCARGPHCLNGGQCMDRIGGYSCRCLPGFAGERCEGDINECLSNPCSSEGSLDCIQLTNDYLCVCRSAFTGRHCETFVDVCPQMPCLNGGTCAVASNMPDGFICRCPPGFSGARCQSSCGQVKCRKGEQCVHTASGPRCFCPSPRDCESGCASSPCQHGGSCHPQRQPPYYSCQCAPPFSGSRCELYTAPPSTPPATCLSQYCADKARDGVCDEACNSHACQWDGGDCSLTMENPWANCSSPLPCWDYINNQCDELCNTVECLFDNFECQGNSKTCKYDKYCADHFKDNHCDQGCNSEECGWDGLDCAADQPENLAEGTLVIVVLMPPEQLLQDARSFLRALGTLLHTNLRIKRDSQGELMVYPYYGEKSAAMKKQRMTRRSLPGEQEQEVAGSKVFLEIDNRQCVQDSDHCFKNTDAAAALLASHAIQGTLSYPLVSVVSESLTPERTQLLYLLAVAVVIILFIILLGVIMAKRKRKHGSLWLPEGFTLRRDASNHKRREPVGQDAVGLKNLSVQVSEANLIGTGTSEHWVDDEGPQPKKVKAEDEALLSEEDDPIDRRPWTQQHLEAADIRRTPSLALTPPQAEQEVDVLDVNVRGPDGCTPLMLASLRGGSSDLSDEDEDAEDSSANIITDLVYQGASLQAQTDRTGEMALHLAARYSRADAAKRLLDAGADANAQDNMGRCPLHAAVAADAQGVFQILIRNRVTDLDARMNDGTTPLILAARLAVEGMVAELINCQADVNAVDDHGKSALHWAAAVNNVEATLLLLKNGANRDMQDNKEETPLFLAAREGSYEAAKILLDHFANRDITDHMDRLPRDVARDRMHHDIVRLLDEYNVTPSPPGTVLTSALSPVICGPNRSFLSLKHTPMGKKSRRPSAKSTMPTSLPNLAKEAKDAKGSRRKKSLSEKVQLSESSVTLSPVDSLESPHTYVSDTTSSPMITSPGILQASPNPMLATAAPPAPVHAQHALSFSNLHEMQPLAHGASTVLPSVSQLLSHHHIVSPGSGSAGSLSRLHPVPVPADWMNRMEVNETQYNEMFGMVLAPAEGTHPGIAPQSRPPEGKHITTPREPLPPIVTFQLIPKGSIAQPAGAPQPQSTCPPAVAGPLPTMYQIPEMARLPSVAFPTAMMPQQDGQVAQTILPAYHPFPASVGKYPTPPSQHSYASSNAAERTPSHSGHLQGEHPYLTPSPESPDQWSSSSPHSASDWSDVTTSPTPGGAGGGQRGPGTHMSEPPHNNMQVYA
Neurogenic locus notch homolog protein 3 (Homo sapiens), sequence (Q9UM47 whole entry, looked up): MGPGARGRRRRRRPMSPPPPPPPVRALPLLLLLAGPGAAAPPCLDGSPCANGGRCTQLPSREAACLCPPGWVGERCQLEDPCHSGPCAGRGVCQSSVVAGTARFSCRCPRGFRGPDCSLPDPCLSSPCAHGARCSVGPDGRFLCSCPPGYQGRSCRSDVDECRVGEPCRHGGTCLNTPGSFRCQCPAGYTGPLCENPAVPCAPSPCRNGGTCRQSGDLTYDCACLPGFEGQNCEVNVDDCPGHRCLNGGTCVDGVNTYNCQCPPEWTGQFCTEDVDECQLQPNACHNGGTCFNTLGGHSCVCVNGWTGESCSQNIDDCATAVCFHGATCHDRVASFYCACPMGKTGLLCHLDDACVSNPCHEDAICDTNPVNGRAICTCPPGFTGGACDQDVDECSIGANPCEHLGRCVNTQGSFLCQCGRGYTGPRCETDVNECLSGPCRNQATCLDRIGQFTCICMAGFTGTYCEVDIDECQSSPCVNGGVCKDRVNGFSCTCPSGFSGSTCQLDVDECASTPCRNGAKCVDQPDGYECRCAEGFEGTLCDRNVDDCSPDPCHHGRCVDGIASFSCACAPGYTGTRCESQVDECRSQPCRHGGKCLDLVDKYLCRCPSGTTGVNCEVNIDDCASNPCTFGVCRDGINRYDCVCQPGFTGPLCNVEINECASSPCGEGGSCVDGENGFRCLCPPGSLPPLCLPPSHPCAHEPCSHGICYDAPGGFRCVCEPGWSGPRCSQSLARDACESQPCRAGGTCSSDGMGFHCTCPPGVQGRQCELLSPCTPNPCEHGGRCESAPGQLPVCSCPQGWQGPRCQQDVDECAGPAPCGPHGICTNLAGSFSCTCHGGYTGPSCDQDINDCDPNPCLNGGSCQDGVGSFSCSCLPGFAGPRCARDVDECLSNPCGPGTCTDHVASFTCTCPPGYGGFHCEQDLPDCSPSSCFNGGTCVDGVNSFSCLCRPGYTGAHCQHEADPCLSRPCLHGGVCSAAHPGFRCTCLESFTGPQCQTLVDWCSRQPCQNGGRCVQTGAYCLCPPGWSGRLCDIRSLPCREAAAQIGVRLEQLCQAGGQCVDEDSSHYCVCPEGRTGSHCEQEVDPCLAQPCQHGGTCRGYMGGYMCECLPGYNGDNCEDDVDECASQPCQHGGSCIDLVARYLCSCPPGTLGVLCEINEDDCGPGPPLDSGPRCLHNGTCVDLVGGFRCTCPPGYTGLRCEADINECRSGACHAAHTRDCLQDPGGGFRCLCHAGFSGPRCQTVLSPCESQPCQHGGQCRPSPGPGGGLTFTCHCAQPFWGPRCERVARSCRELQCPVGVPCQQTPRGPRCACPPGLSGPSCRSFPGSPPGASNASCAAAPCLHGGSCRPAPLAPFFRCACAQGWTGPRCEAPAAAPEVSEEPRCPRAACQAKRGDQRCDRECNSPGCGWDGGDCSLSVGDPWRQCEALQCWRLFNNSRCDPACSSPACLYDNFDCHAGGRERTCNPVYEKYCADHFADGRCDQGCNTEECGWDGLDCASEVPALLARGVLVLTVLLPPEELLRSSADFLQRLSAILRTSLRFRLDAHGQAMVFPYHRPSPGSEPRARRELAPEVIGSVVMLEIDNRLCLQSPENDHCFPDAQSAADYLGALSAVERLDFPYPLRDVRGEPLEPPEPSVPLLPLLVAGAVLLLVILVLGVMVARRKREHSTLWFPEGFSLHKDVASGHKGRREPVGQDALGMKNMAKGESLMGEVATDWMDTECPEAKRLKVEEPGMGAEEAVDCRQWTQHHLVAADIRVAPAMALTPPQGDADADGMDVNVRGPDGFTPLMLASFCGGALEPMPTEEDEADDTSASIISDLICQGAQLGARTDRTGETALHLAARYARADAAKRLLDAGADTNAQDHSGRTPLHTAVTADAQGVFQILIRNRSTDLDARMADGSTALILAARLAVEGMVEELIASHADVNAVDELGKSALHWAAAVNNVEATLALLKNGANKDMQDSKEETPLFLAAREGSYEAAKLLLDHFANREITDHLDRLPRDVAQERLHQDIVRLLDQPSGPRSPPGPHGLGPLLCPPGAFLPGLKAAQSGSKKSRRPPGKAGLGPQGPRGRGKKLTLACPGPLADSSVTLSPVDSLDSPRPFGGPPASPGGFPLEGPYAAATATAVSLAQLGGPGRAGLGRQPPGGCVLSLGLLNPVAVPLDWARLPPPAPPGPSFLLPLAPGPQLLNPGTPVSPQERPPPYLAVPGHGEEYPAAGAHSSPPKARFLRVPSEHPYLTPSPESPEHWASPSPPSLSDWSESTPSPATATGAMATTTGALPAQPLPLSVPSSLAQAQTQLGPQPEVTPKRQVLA

As for `COCCOC(=O)N1C(=O)[C@@]2(c3cc(C#CC4(O)CCCCCC4)ccc31)[C@H](c1ccc(OCCO)cc1)N1[C@H](c3ccccc3)[C@H](c3ccccc3)OC(=O)[C@H]1[C@@H]2C(=O)Nc1nc2ccccc2s1`, the composite z-score in [1] is 0.676; in assay [2], 0.54; in [3], -0.0234; in assay [4], 0.874; in assay [5] it was 1.32; in assay [6] it was 0.526. In addition, the composite z-score in [7] came out at 1.04; in assay [9], 1.08; in assay [10] it was 0.245; in assay [11] it was 1.54; in [15], 1.57; in assay [17], 0.225. Moreover, the composite z-score stood at 1.42 in [18], 1.05 in assay [19] and 0.219 in [20]. Also, the z-score in assay [8] is 3.79 (inactive); in [12], 1.76 (inactive); in assay [13], 1.05 (inactive); in [14], 2.93 (inactive); in assay [16] it was 0.11 (inactive).

As to `CCOC(=O)C[C@H]1[C@H](OC(=O)c2ccccc2-c2ccccc2)[C@@H](NC(=O)c2ccc3ccccc3n2)c2cc(OCCCO)ccc2N1C(=O)c1ccccc1`, the composite z-score in assay [1] was -0.384; in assay [2] it was 0.491; in assay [3] it was -0.0752; in assay [4], 0.331; in [5] it was 0.417; in assay [6] it was 0.288. Also, the composite z-score in assay [7] was 0.666; in [9], 0.377; in assay [10], 0.0401; in [11] it was 1.01; in assay [15] it was 1.46; in assay [17] it was -0.149. Further, the values for the composite z-score in assay [18], in assay [19] and in assay [20] were 0.54, 0.797 and -0.0084, respectively. The z-score in assay [8] is -0.764 (inactive); in [12] it was 1.2 (inactive); in assay [13] it was 0.364 (inactive); in assay [14], 1.61 (inactive); in assay [16], -0.943 (inactive).

Turning to `CCOC(=O)C1=C[C@@H](C(C)(C)C)N(S(=O)(=O)c2ccc(C)cc2)[C@H]1c1ccc(C)cc1`, the composite z-score in assay [1] is -0.173; in assay [2], 0.577; in [3] it was 0.135; in assay [4], 1.13; in assay [5], 1.68; in assay [6], 0.877. Also, the composite z-score in assay [7] turned out to be 0.894; in assay [9] it was 1.8; in assay [10], 0.245; in [11], 1.54; in [15] it was 3.25; in assay [17], 0.273. Also, the composite z-score in [18] came to 0.552; in assay [19], 1.02; in [20], 0.157. For the same compound, the z-score is -2.53 (inactive) in [8]; -0.582 (inactive) in [12]; 0.0598 (inactive) in [13]; 0.632 (inactive) in assay [14]; -1.38 (inactive) in assay [16].

Take `C=C(COC)C(=O)CC[C@H](OC(=O)c1cccnc1)c1ccc(CO)o1`: the composite z-score in assay [1] was -0.403; in [2], -0.049; in assay [3], -0.124; in [4], 0.842; in assay [5] it was 0.574; in [6], 0.57. In addition, the composite z-score in [7] was 1.12; in [9] it was 0.34; in assay [10], -0.0994; in assay [11], 1.33; in assay [15] it was 0.103; in assay [17], -0.132. Besides, the composite z-score was 1.1 in assay [18], 1.02 in assay [19] and -0.0313 in assay [20]. Besides, the z-score was 0.292 (inactive) in [8]; -1.26 (inactive) in assay [12]; -0.292 (inactive) in assay [13]; -0.35 (inactive) in [14]; -0.252 (inactive) in assay [16].

For `CC(=O)NCCCC[C@@H]1NC(=O)[C@H]2C[C@@H](C(=O)NCCCCCNC(=O)CS)[C@@H](c3cccc(OCCO)c3)N2C1=O`, the composite z-score in assay [1] is -0.0107; in assay [2], 0.487; in assay [3], -0.133; in assay [4], -0.379; in [5], -0.544; in assay [6] it was -0.352. For the same compound, the composite z-score in assay [7] is 1.03; in assay [9], -0.203; in assay [10] it was -0.0074; in assay [11], 0.896; in [15], 3.18; in [17], -0.184. The composite z-score in assay [18] is 0.52; in assay [19], 0.059; in assay [20], -0.104. The z-score in assay [8] was 0.824 (inactive); in [12], 0.778 (inactive); in assay [13], 0.0625 (inactive); in assay [14], 0.0709 (inactive); in [16], -0.418 (inactive).
